# Screening data: PubChem BioAssay, National Center for Advancing Translational Sciences (NCATS)
# Compounds with a hit are over-represented: about 2.9% of the library has one in this group of screens.
# HEK293 viab: reduces viability of HEK-293 SNCA reporter cells. HEK-293-SNCA-luc viability, GF-AFC fluorescence, 24 h. AID 1671193. Potency, µM (top dose mostly 57.1 µM), actives largely listed as cytotoxic. 150,000 tested, 0.12% active; also: nearly all actives have a fitted effect of over 30% in size
#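 HEK-293-SNCA-luc cells (1500/well) plated 24 h, then exposed 24 h to a dilution series; GF-AFC added 30 min at 37C, fluorescence 405/540 nm; normalised to medium-only and DMSO wells, Hill fit.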
# SNCA expr inh: inhibitors of alpha-synuclein (SNCA) gene expression | 140,000 tested, 0.17% active | HEK-293 SNCA-luciferase knock-in, luminescence, 24 h | Potency, µM (series often up to 57.2 µM), actives largely listed as inhibitors; also: nearly all actives have a fitted effect of over 45% in size
# IP6K1 inh: IP6K1 kinase inhibition | activity change, % (series mostly up to about 58 µM) | Q92551 | IP6K1 kinase, ADP-Glo luminescence, 2 h; hits give low values | 140,000 tested, 0.81% active | AID 1645851; in the data active = activity change below about -25%
# Target sequence (Q92551 whole entry, looked up): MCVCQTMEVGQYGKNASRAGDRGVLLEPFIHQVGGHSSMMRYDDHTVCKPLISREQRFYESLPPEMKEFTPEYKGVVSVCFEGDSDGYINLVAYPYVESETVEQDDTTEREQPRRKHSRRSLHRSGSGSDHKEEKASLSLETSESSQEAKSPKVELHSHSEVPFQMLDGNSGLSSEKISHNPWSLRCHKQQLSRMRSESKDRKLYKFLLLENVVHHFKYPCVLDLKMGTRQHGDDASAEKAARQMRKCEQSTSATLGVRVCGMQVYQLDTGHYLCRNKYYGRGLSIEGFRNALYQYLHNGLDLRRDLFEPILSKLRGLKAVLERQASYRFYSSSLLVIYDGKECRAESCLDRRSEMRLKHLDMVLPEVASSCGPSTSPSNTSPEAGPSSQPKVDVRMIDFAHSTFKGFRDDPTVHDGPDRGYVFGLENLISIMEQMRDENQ
#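 ADP-Glo luminescence measures ADP made by human IP6K1 during a 2 h RT reaction with ATP/IP6 (mix at 1.3 mM/130 uM); top library doses 57.5 and 19.1 uM final.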
# KDM5B inhibitor: inhibitors of human KDM5B histone demethylase. Q9UGL1. KDM5B demethylase, FDH-coupled NADH fluorescence (FDH is formaldehyde dehydrogenase). Potency, µM (doses to about 57.7 µM), usual class: inhibitors. 220,000 tested, 2.6% active; also: nearly all actives have a fitted effect of over 70% in size
#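 Coupled FDH/NAD⁺ fluorescence readout. KDM5BΔAP 200 nM final; compound titration, 10 min RT preincubation; substrate mix 12.5 µM H3K4me3, 25 µM 2-OG, 50 µM Fe(II), 100 µM ascorbate, 0.25 mM NAD⁺, 0.25 U/mL FDH; ΔRFU over 30 min.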
# A number is an active result; i = inactive; ? = inconclusive; nt = no result shown; ! = not active in a repeat. Unless noted, calls follow the shape of the dose curve; as a rule, active = well fitted curve in the direction sought with a large enough effect; inconclusive = small, poorly fitted or top-dose-only effect, or another doubt; inactive = no such curve, though single readings can be large; an effect the other way counts as inactive or inconclusive.
SMILES,HEK293 viab,SNCA expr inh,IP6K1 inh,KDM5B inhibitor
O=C(NCCc1cccnc1)c1ccc(Cl)cc1Cl,nt,nt,nt,i
Cn1ncc2c(C(=O)N3CCC(Cc4ccccc4)CC3)cc(-c3ccccc3C(F)(F)F)nc21,nt,nt,i,nt
COc1ccc(NC(=O)C2(C)CCc3cnc(NCc4ccccc4)nc32)cn1 (stereo not drawn),?,i,i,40µM
O=C(NCC1CC1)c1noc(-c2ccccc2F)n1,i,i,i,20µM
O=C(NC1CC1)c1nc(-c2ccc(F)cc2)c2ccccn12,i,i,i,32µM
CCCN1CCC2(CCN([S+](=O)([O-])c3c(C)noc3C)CC2)Oc2ccccc21,i,i,i,i
Cn1cc(-c2cccc(C(F)(F)F)c2)c2nc(CNc3ccccc3)cn2c1=O,i,?,i,35µM
COc1ccccc1-c1nnc2n1C(C(=O)NCCc1ccc(Cl)cc1)CC2 (stereo not drawn),i,i,i,i
CCCCCCNC(=O)Cc1csc2nc(C)c(-c3cc(C)n(-c4cccc(C)c4)n3)c(=O)n12,i,i,i,?
CCCN(Cc1ccc(C)cc1)C(=O)CSc1nnc(COc2ccccc2Cl)n1C,nt,nt,nt,i
Cc1ccc2nc(C3CCN(Cc4ccc(C#N)cc4)CC3)[nH]c(=O)c2c1,i,i,i,79µM!
CCc1noc(-c2cccn3c(CNC(=O)c4ccc(OC)c(F)c4)nnc23)n1,i,i,i,?
COc1cccc(-c2nc(-c3c(C)noc3C)cc3c2cc(C)n3C)c1OC,i,i,i,35µM
COc1cccc([C@H]2CN(C(=O)c3ccc4cc[nH]c4c3)C[C@@H]2N)c1,i,i,i,32µM
CCCCNC(=O)Cc1csc2nc(C)c(-c3cc(C)n(-c4cc(Cl)ccc4C)n3)c(=O)n12,i,i,i,25µM
CNCC(=O)NC1CCCN(c2ccc(C(F)(F)F)cn2)C1 (stereo not drawn),i,i,i,28µM
CC(C)N1CC[C@@H]2[C@H]1C(=O)NC[C@H](CCC(=O)N1CCN(c3ccccn3)CC1)N2C,i,i,i,32µM
c1cncc(CN2CCC(N3CC(OCC4CC4)C34CCCCC4)CC2)c1 (stereo not drawn),i,i,i,nt
CCN(CC)S(=O)(=O)c1ccc(NC(=O)Cc2cn3ccsc3n2)cc1,nt,nt,nt,i
O=C(c1cc[nH]c(=O)c1)N1C[C@@H](CO)[C@H](c2ccccn2)C1,i,i,i,22µM
O=C1Nc2ccc(/C=C/c3ccccc3)cc2C(=O)N2C[C@H](O)C[C@@H]12,i,i,i,28µM
O=C(NNC(=O)C1CCCCC1)c1ccc(Cl)cc1,nt,nt,nt,i
CC(NC(=O)c1ccc(-c2nnc3ccc(NC(=O)C4CCC4)cn23)cc1)c1cccs1 (stereo not drawn),i,i,i,28µM
COCC1CN(C2CCC2)CC12CCN(C(=O)c1ccc(F)cc1)CC2 (stereo not drawn),i,i,i,?
Cc1ccc(-c2ccc3nnc(CNC(=O)c4cccc(C#N)c4)n3n2)cc1,i,i,i,11µM
SMILES,HEK293 viab,SNCA expr inh,IP6K1 inh,KDM5B inhibitor
Cc1ccc2[nH]c(CN3CC[C@H]4NCCC[C@]4(CO)C3)cc(=O)c2c1,i,i,i,13µM
Cc1ccsc1CN1CCC(Oc2cc(Cl)ccc2C(=O)N2CCCCC2)CC1,i,i,i,i
COc1ccc(-c2ccc3c(c2)C(=O)N2CCN(C(=O)C4CCCCC4)C[C@@H]2C(=O)N3)cc1,i,i,i,?
CC(C)c1ccc(NS(=O)(=O)c2c[nH]c3ccc([N+](=O)[O-])cc23)cc1,nt,nt,nt,i
Cc1nnc(-c2cc(-c3ccsc3)ccn2)n1C(C)C,i,i,i,i
COc1cccc(CN2CCCCCCNC(=O)[C@@H]3CCC[C@@H]32)c1,i,i,i,?
Cc1noc2c(-c3cccnc3NC3CCC(O)CC3)cc(-c3ccccc3)nc12 (stereo not drawn),i,i,i,?
O=C(c1ccc(CNc2nccc(-c3cccnc3)n2)cc1)N1CCCCC1,i,i,i,28µM
CCCCNC(=O)Cc1csc2nc(C)c(-c3cc(C)n(-c4ccc(C)cc4C)n3)c(=O)n12,i,i,i,?
CN1CCN(c2cc(=O)c3ccnc(-c4cccc(F)c4)c3o2)CC1,i,i,i,35.5µM
Cc1ccc(C)c(-c2cc(C(=O)Nc3cc(C)on3)c3ccccc3n2)c1,nt,nt,nt,i
Cn1nccc1-c1ccc2ncn(-c3ccccc3)c(=O)c2n1,i,i,i,32µM
COc1nc2nc(CCc3ccccc3)n(C)c2cc1-c1ccncc1,i,i,i,?
CCc1ccccc1-n1nc(-c2c(C)nc3scc(CC(=O)NCC(C)C)n3c2=O)cc1C,i,i,i,?
COc1ccc2nc(/C(C#N)=C\c3ccc(I)cc3)[nH]c2c1,nt,nt,nt,i
Cc1ccccc1-n1cc(-c2ccnc(NC(C)Cc3ccncc3)n2)cn1 (stereo not drawn),?,?,i,25µM
Cc1noc(C)c1[S+](=O)([O-])N1CCC2(CC1)CC(=O)c1ccccc1O2,i,i,i,20µM
Cc1cc(C)c(C(N)C(=O)O)cc1C (stereo not drawn),nt,nt,nt,i
Cn1c(=O)c2c(nc(Br)n2Cc2ccc(Cl)cc2)n(C)c1=O,nt,nt,nt,i
COCc1cc(C)nc2sc3c(c12)NC(c1ccc(O)c(OC)c1)N(c1ccccc1)C3=O (stereo not drawn),?,i,i,?
COCCn1cnc2ccc(-c3ccsc3)nc2c1=O,i,i,i,35µM
Cc1noc(C)c1-c1cc(-c2cnn(C)c2)cn2cncc12,i,i,i,39.8µM
CN(CC1CCOC1)S(=O)(=O)c1ccccc1Br (stereo not drawn),i,?,i,i
COCCn1cnc2ccc(-c3ccc(F)c(Cl)c3)nc2c1=O,i,i,i,32µM
c1ccc2oc(CN3Cc4[nH]cnc4C[C@H]3c3nc(-c4ccc5c(c4)OCO5)no3)cc2c1,i,?,i,35µM
SMILES,HEK293 viab,SNCA expr inh,IP6K1 inh,KDM5B inhibitor
CCN1CCCN(C(=O)CC2CCCCC2)CC12CCOCC2,i,i,i,nt
CCOC(=O)CNCc1ccc(F)cc1,nt,nt,nt,i
Cc1nnc2ccc(N3CCCN(C(=O)C(C)C)CC3)nn12,nt,nt,i,nt
CS(=O)(=O)N1CCC(OCc2noc(C3CCCO3)n2)CC1 (stereo not drawn),i,i,i,nt
CCc1ccc(NCc2ccc(OC)c(Cn3ccnc3)c2)cc1,nt,nt,nt,i
Cc1noc(C)c1-c1cc(-c2cccnc2)cn2cncc12,i,i,i,35.5µM
CC(=O)N1CCN(c2nc3ncccc3o2)CC1,i,i,i,32µM
